# Laboratory results reported in PubChem BioAssay (NCATS).
# Results filed as inconclusive are left out. Activity calls are given as the source filed them. Unless noted, calls follow the shape of the dose curve; as a rule, active = well fitted curve in the direction sought with a large enough effect; inconclusive = small, poorly fitted or top-dose-only effect, or another doubt; inactive = no such curve, though single readings can be large; an effect the other way counts as inactive or inconclusive.
# Experiments:
# [1] = qHTS to identify inhibitors of the type 1 interferon - major histocompatibility complex class I in skeletal muscle: primary screen against the NCATS Mechanism Interrogation Plate v5.0 (MIPE) Libary (AID 1347411); also: nearly all actives have a fitted effect of over 65% in size; also: potency is read from the fitted curve at half-maximal effect;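 as to activity change, negative = inhibition: plate controls were vehicle for no effect and reference inhibitor for full effect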
# Procedure, shortened: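 Luminescence from HiBiT-tagged endogenous HLA-B*08:01 served as the MHC class I read-out. CRISPR-engineered C25cl48 human myoblasts received 4.0 ng/ml IFN-beta plus compound for 24 hrs, with an 11-point, 1:3 series topping at 46 uM final.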
# [2] = Primary qHTS for inhibitors of nuclear receptor binding SET domain protein 2 (NSD2) in an isogenic RCH-ACV NSD2 p.E1099K mutant (9B) (AID 1645876); also: nearly all actives have a fitted effect of over 70% in size; also: potency is read from the fitted curve at half-maximal effect; as to activity change, negative = viability loss: % is scaled to controls: 0 for no effect and ±100 for the full control effect
# [3] = Primary qHTS for inhibitors of nuclear receptor binding SET domain protein 2 (NSD2) in an RCH-ACV wild type WT cells (2C) (AID 1645877); also: nearly all actives have a fitted effect of over 70% in size; also: potency is read from the fitted curve at half-maximal effect; as to activity change, negative = cell killing: % is scaled to controls: 0 for no effect and ±100 for the full control effect
# [4] = target: Glutathione peroxidase 1 (Homo sapiens) (UniProt P07203); test: Primary qHTS Assay for Inhibitors of Recombinant Selenoprotein Glutathione Peroxidase 1 (GPX1) (AID 1845191); also: nearly all actives have a fitted effect of over 65% in size
# Glutathione peroxidase 1 (Homo sapiens), sequence (P07203 whole entry, looked up): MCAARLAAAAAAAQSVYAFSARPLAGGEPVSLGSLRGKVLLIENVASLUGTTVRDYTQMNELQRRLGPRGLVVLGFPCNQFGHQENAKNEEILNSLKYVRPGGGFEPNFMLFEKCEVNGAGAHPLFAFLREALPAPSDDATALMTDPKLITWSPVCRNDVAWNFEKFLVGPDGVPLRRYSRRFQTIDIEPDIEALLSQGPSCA
# Procedure, shortened: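 Recombinant GPX1 (10 nM final) was preincubated with compound for 30 min at room temperature, then reacted with 1 mM GSH, 0.5 mM CHP, 0.5 mM NADPH and 100 nM glutathione reductase; NADPH fluorescence (340/450 nm) was read at 0 and 15 min.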
# [5] = target: Phospholipid hydroperoxide glutathione peroxidase GPX4 (Homo sapiens) (UniProt P36969); test: Primary qHTS Assay for Inhibitors of Recombinant Selenoprotein Glutathione Peroxidase 4 (GPX4) (AID 1845192); settings: outcome: dose series up to 50 µM unless noted; also: nearly all actives have a fitted effect of over 65% in size; as to activity change, negative = inhibition: series mostly up to about 50 µM; % is scaled to controls: 0 for no effect and ±100 for the full control effect
# Phospholipid hydroperoxide glutathione peroxidase GPX4 (Homo sapiens), sequence (P36969 whole entry, looked up): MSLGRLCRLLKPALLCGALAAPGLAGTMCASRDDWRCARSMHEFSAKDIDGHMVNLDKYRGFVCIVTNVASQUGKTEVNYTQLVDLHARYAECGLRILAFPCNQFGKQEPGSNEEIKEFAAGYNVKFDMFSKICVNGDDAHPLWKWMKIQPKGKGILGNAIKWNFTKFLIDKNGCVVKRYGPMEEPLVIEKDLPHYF
# Procedure, shortened: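 GR-coupled readout: 100 nM GR, 1 mM GSH, 0.5 mM NADPH; NADPH fluorescence (ex 340/em 450 nm) read at t=0 and after 15 min RT. GPX4 200 nM, preincubated 30 min with compound; substrate 0.5 mM CHP.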
# [6] = qHTS drug screen for cell cycle checkpoint inhibitors in PARPi-resistant BRCA-mutant ovarian cancer cell lines. (AID 1963452; calls by dose curve; also: potency is read from the fitted curve at half-maximal effect); settings: PEO1/OlaR viability, CellTiter-Glo luminescence, 96 h; for Z-AUC: stronger effect = lower value
# Procedure, shortened: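 PEO1, PEO4 and PEO1/OlaR ovarian cancer cells, 600 per well, exposed 96 h at 37C to a dilution series. Viability read by CellTiter-Glo luminescence, normalized to DMSO and empty wells; activity summarized as Z-AUC.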
# [7] = measured here: PEO1 parental Z-AUC
SMILES,Potency [1],Potency [2],Potency [3],Potency [4],Potency [5],Z-AUC [6],"Z-AUC [6, 7]",Z-AUC ([6]; measured here: PEO4 Z-AUC),"activity change, negative = inhibition [1]","activity change, negative = viability loss [2]","activity change, negative = cell killing [3]",outcome [4],outcome [5],Potency [6]
CCCNC(=O)c1cn2ncnc(Nc3cc(C(=O)NC4CC4)ccc3C)c2c1C,inactive,inactive,inactive,inactive,inactive,-0.306 (inactive),0.435,0.239,–,–,–,–,–,–
COc1ccc([C@@H](O)[C@@H](C)Oc2ccc([C@H]3O[C@H](c4ccc(O[C@H](C)[C@H](O)c5ccc(OC)c(OC)c5)c(OC)c4)[C@H](C)[C@H]3C)cc2OC)cc1OC,inactive,5250 nM (active),5250 nM (active),inactive,inactive,-1.98 (inactive),-3.67,-2.38,–,–,–,–,–,–
COc1ccc2[nH]c(C(=O)N3CCC(CC(C)(C)O)CC3)cc2c1,inactive,inactive,inactive,inactive,inactive,0.0283 (inactive),0.0965,0.395,–,–,–,–,–,–
CN1CCCN(C(=O)c2cccc(-c3ccc(/C=C4/C(=O)Nc5ccc(Cl)cc54)o3)c2)CC1,8290 nM (active),186 nM (active),166 nM (active),inactive,inactive,0.657 (inactive),-0.436,-0.635,–,–,–,–,–,–
C=CC(=O)N1CCC(CNc2ncnc(N)c2-c2ccc(Oc3ccccc3)cc2)CC1,inactive,16600 nM (active),5900 nM (active),inactive,inactive,1.54 (inactive),1.18,1.23,–,–,–,–,–,–
COc1cc2c3c(n(CCCN4CCOCC4)c(=O)c2cc1OC)-c1cc2c(cc1C3=O)OCO2,inactive,372 nM (active),209 nM (active),inactive,inactive,-2.49 (inactive),-2.16,-0.656,–,–,–,–,–,–
CC(C)n1ncnc1-c1cn2c(n1)-c1ccc(O[C@@H](C)C(N)=O)cc1OCC2,inactive,934 nM (active),934 nM (active),inactive,inactive,-1.61 (inactive),-1.38,-1.69,–,–,–,–,–,–
CCN(CC)C(=O)Cc1csc(NS(=O)(=O)c2cccc(Cl)c2C)n1,inactive,inactive,inactive,inactive,inactive,0.874 (inactive),0.835,0.952,–,–,–,–,–,–
Cn1ncc(NC(=O)c2nc(-c3c(F)cccc3F)sc2N)c1N1CC[C@@H](N)[C@H](F)CC1,inactive,inactive,inactive,inactive,inactive,0.883 (inactive),0.956,0.537,–,–,–,–,–,–
OC[C@H]1O[C@@H](S[C@@H]2O[C@H](CO)[C@H](O)[C@H](n3cc(-c4cccc(F)c4)nn3)[C@H]2O)[C@H](O)[C@@H](n2cc(-c3cccc(F)c3)nn2)[C@H]1O,inactive,inactive,inactive,inactive,inactive,-0.122 (inactive),0.00215,0.252,–,–,–,–,–,–
COCCNc1cc(NC(=O)N2CCCc3cc(CN4CCN(C)CC4=O)c(C=O)nc32)ncc1C#N,–,–,–,–,–,0.715 (inactive),0.498,0.787,-1.84% [at 8.44 µM] (inactive),3.8% [at 9.23 µM] (inactive),2.96% [at 9.23 µM] (inactive),inactive [at 9.52 µM],inactive [at 9.73 µM],–
CC(C)(C)c1[nH]cnc1/C=c1\[nH]c(=O)/c(=C/c2ccccc2)[nH]c1=O,inactive,118 nM (active),118 nM (active),inactive,inactive,–,-2.5,-2.52,–,–,–,–,–,174 nM (active)
COc1ccccc1C(=O)Nc1cc2c(cc1N1CCCCC1)n(C)c(=O)n2C,inactive,inactive,inactive,inactive,inactive,1.08 (inactive),0.729,0.646,–,–,–,–,–,–
CC(C)NCCCn1c(Sc2cc(Cl)cc(Cl)c2)nc2c(N)ncnc21,inactive,20900 nM (active),18600 nM (active),inactive,inactive,-1.23 (inactive),-0.363,0.533,–,–,–,–,–,–
Cn1c(-c2ccccc2C(F)(F)F)nnc1C12CCC(c3noc(C4CC(F)(F)C4)n3)(CC1)CC2,inactive,inactive,inactive,inactive,inactive,1.42 (inactive),1.05,1.41,–,–,–,–,–,–
CC(C)(O)[C@H]1CC[C@@](C)([C@H]2[C@@H](O)C[C@@]3(C)[C@@H]4C[C@H](O[C@@H]5O[C@H](CO)[C@@H](O)[C@H](O)[C@H]5O)[C@H]5C(C)(C)[C@@H](O[C@@H]6OC[C@@H](O)[C@H](O)[C@H]6O)CC[C@@]56C[C@@]46CC[C@]23C)O1,inactive,inactive,inactive,inactive,inactive,-0.0384 (inactive),1.82,1.68,–,–,–,–,–,–
